Screens deposited in PubChem by Broad Institute.
The list is not random: actives were taken first. Their share in the collection is about 6.8%.
Pf Dd2 growth – blocks growth of Plasmodium falciparum Dd2 parasites. P. falciparum Dd2 growth, SYBR Green, 72 h; hits give low values. activity change, % at 10 µM. 2.3% of 94,000 active. AID 1159554; in the data active = activity change below about -80%; inconclusive = no clear call, values can overlap the other calls
T cruzi growth-1 – blocks T. cruzi growth in NIH3T3 culture. T. cruzi beta-gal in NIH3T3, GalScreen luminescence, 90 h. inhibition, % at 8.34 µM. AID 624255. 5.9% of 77,000 active;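 active = mean inhibition above about 93%, with at least 55% of replicates each passing it, limit read from the data, passing the limit was not always enough; inconclusive = only one of those two conditions holds; inactive = neither condition holds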
C diff growth – inhibitors of Clostridium difficile growth; Clostridium difficile clinical isolate growth, OD600, 24 h; hits give low values; growth activity, negative = inhibition, % at 16 µg/mL (by protocol); 0.25% of 86,000 active; AID 1259249;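 active = mean growth activity at or below -80% and every replicate also at or below -80%; inconclusive = mean at or below -80% but some replicate above -80%; inactive = mean growth activity above -80%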;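 note: 0% = DMSO wells and -100% = levofloxacin 16 µg/mL wells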
T cruzi growth-2 – blocks T. cruzi growth in NIH3T3 host cells. shares compounds with T cruzi growth-1. T. cruzi beta-gal in NIH3T3, GalScreen luminescence, 90 h. inhibition, % at 8.35 µM. 72% of 5,600 active;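 active = mean replicate inhibition above about 95% and at least 55% of replicates individually reaching it, limit read from the data; inconclusive = only one of the two criteria is met; inactive = neither criterion is met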
T cruzi growth-3 – inhibitors of T. cruzi proliferation; shares compounds with T cruzi growth-1; T. cruzi beta-gal in NIH3T3, GalScreen luminescence, 90 h; inhibition, % at 2.09 µM; 21% of 5,600 active; AID 651740;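 active = mean inhibition above about 95%, with at least 55% of replicates also reaching it, limit read from the data; inconclusive = meets just one of the two conditions; inactive = meets neither condition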;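 note: plate controls were neutral control median for no effect and positive control median for full effect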
NIH3T3 tox – cytotoxicity in mouse NIH/3T3 fibroblasts | shares compounds with T cruzi growth-1 | cytotoxicity (signal decrease), % at 8.35 µM | 14% of 5,600 active | NIH/3T3 viability, CellTiter-Glo ATP luminescence, 90 h;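 active = mean signal decrease across replicates above about 35% based on untreated-well scatter, with enough replicates individually passing, limit read from the data; inconclusive = no rule stated though some were filed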;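 note: 0% = median of neutral control wells and 100% = median of positive control wells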
3T3 cytotox 2 – cytotoxicity in mouse NIH/3T3 fibroblasts | shares compounds with T cruzi growth-1 | NIH/3T3 viability, CellTiter-Glo ATP luminescence, 90 h | inhibition, % at 24.9 µM | 56% of 5,600 active | AID 651744;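 active = mean loss of cell viability signal at or above a set limit, and enough replicates individually reaching it; inconclusive = meets only the mean limit or only the replicate share; inactive = meets neither condition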;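 note: 0% = median of neutral control wells and 100% = median of positive control wells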
* = called active by the depositor; u = inconclusive; x = no result given; ! = a repeat was not active.

SMILES | Pf Dd2 growth | T cruzi growth-1 | C diff growth | T cruzi growth-2 | T cruzi growth-3 | NIH3T3 tox | 3T3 cytotox 2
CCC(=O)N(C)C[C@H]1Oc2ncc(-c3ccccc3C)cc2C(=O)N([C@H](C)CO)C[C@@H]1C | 41.6 | -10.3 | -5.5 | x | x | x | x
COc1ccccc1-c1ccc2c(c1)O[C@H](CN(C)S(=O)(=O)c1ccccc1)[C@@H](C)CN([C@@H](C)CO)S2(=O)=O | -56.3 | 92.9* | 6.6 | 95.1* | 20.4 | 35.8* | 46.5*
O=C(Nc1ccc(F)cc1)Nc1ccc2c(c1)[C@H]1C[C@@H](CC(=O)N3CCCCC3)O[C@@H](CO)[C@H]1O2 | -66.8 | 110.9* | 2.0 | 17.8 | -5.2 | -7.3 | -1.4
C[C@@H]1CCCCO[C@H](CN(C)Cc2ccc(C(F)(F)F)cc2)[C@@H](C)CN([C@H](C)CO)C(=O)c2cc(NC(=O)Nc3ccc(C(F)(F)F)cc3)ccc2O1 | -65.8 | 98.5* | 19.8 | 105.0* | 112.1* | -0.3 | -1.3
O=C(C[C@@H]1CC[C@H]2[C@@H](COC[C@H](O)CN2S(=O)(=O)c2ccccc2)O1)Nc1ccc(-c2ccccc2)cc1 | -8.9 | 70.3 | x | x | x | x | x
C[C@@H]1CN([C@H](C)CO)C(=O)Cc2cc(NC(=O)Nc3ccc4c(c3)OCO4)ccc2O[C@@H]1CN(C)C(=O)Nc1ccc2c(c1)OCO2 | 4.4 | 15.5 | -2.3 | x | x | x | x
Cc1ccc(S(=O)(=O)Nc2ccc3c(c2)C(=O)N([C@H](C)CO)C[C@H](C)[C@H](CN(C)C(=O)NC2CCCCC2)OCCCC[C@H](C)O3)cc1 | -42.3 | 117.7* | -0.7 | 105.4* | 27.1 | -30.8 | 6.5
CN(C)CC(=O)N1CCCCN2[C@H](CO)[C@H](c3ccc(/C=C/c4ccccc4)cc3)[C@H]2C1 | -71.5 | 32.3 | 24.9 | x | x | x | x
C[C@@H]1CN([C@@H](C)CO)C(=O)Cc2cc(NC(=O)NC3CCCCC3)ccc2O[C@@H]1CN(C)S(=O)(=O)c1cn(C)cn1 | 24.3 | 17.0 | 3.5 | x | x | x | x
CN(C)CC(=O)Nc1ccc2c(c1)[C@H]1C[C@@H](CC(=O)N3CCc4ccccc4C3)O[C@H](CO)[C@H]1O2 | 13.5 | 105.1* | x | 64.6 | 9.2 | -8.8 | -3.8
C[C@H](CO)N1C[C@H](C)[C@@H](CN(C)S(=O)(=O)c2ccccc2)OCCCC[C@H](C)Oc2ccc(NC(=O)c3ccccc3)cc2C1=O | -18.0 | -11.0 | x | x | x | x | x
C[C@@H]1CN([C@H](C)CO)C(=O)c2cc(NC(=O)C3CCCCC3)ccc2O[C@@H](C)CCCCO[C@H]1CN(C)Cc1ccncc1 | -12.1 | 102.7* | -3.6 | 65.0 | 32.5 | 0.2 | 2.6
CO[C@@H]1CN(C)C(=O)c2cc(NC(=O)C3CCC3)ccc2OC[C@@H](C)N(Cc2cccnc2)C[C@@H]1C | 0.8 | 31.8 | x | x | x | x | x
Cc1noc(C)c1S(=O)(=O)Nc1ccc2c(c1)C(=O)N([C@@H](C)CO)C[C@@H](C)[C@@H](CN(C)CC1CCCCC1)OCCCC[C@H](C)O2 | -46.4 | 32.3 | -1.0 | x | x | x | x
CCC(=O)N1C[C@@H](C)[C@H](OC)CN(C)C(=O)c2cc(NC(=O)NC(C)C)ccc2OC[C@H]1C | 25.0 | -3.3 | -4.8 | x | x | x | x
C[C@H](CO)N1C[C@H](C)[C@@H](CN(C)C(=O)Nc2ccccc2)Oc2ccc(NC(=O)NC3CCCCC3)cc2CC1=O | -0.6 | 20.2 | -1.6 | x | x | x | x
C[C@H]1CCCCO[C@@H](CN(C)Cc2ccc(C(F)(F)F)cc2)[C@@H](C)CN([C@@H](C)CO)C(=O)c2cc(N(C)C)ccc2O1 | -31.2 | 83.8 | 9.6 | x | x | x | x
C[C@@H]1CN([C@H](C)CO)S(=O)(=O)c2ccc(-c3cccc(F)c3)cc2O[C@@H]1CN(C)S(=O)(=O)c1ccc(F)cc1 | -0.1 | 98.4* | 3.1 | 99.8* | 89.1 | 46.6* | 46.7*
C[C@@H]1CN([C@@H](C)CO)S(=O)(=O)c2ccc(/C=C/c3ccccc3)cc2O[C@@H]1CN(C)Cc1ccc(C(=O)O)cc1 | -4.5 | 80.3 | -9.4 | x | x | x | x
C[C@H]1CCCCO[C@@H](CN(C)C(=O)Nc2ccccc2)[C@@H](C)CN([C@@H](C)CO)C(=O)c2cc(NC(=O)Nc3ccc4c(c3)OCO4)ccc2O1 | 0.7 | 122.7* | -3.3 | 113.4* | 59.5 | 8.0 | -2.5
Cc1cccc(-c2ccc([C@H]3[C@H]4CN(C(=O)c5cccnc5)CCCCN4[C@H]3CO)cc2)c1 | -4.1 | 109.3* | -1.8 | u | 27.3 | 11.8 | 26.5*
Cc1cccc(-c2ccc([C@@H]3[C@@H](CO)N4CCCCN(C(=O)c5ccncc5)C[C@H]34)cc2)c1 | 0.4 | 31.5 | -0.9 | x | x | x | x
C[C@H]1CN([C@@H](C)CO)C(=O)Cc2cc(NS(=O)(=O)c3cn(C)cn3)ccc2O[C@H]1CN(C)S(=O)(=O)c1cccs1 | 16.8 | 23.6 | -5.6 | x | x | x | x
COc1cccc(NC(=O)N(C)C[C@H]2Oc3cc(-c4ccccc4F)ccc3S(=O)(=O)N([C@H](C)CO)C[C@H]2C)c1 | -48.4 | 96.4* | 7.2 | 110.4* | 73.6 | 15.6 | 22.1
O=C(O)C[C@@H]1C[C@H]2c3cc(NS(=O)(=O)c4ccccc4)ccc3O[C@H]2[C@@H](CO)O1 | 10.6 | -19.7 | 1.2 | x | x | x | x
SMILES | Pf Dd2 growth | T cruzi growth-1 | C diff growth | T cruzi growth-2 | T cruzi growth-3 | NIH3T3 tox | 3T3 cytotox 2
C[C@@H]1CN([C@H](C)CO)C(=O)c2cc(NS(=O)(=O)c3ccc(F)cc3)ccc2O[C@@H](C)CCCCO[C@H]1CN(C)S(=O)(=O)c1ccc(F)cc1 | -51.2 | x | -25.3 | x | x | x | x
C[C@@H]1CN([C@H](C)CO)C(=O)c2cccc(NC(=O)Nc3ccc(F)cc3)c2O[C@@H]1CN(C)CC1CC1 | -11.4 | -71.2 | 5.5 | x | x | x | x
C[C@@H]1CN([C@H](C)CO)C(=O)c2cc(NC(=O)C3CCCCC3)ccc2O[C@@H](C)CCCCO[C@@H]1CN(C)S(=O)(=O)c1cccs1 | -84.0* | 33.7 | 5.6 | x | x | x | x
C[C@@H]1CN([C@H](C)CO)S(=O)(=O)c2ccc(/C=C/c3ccccc3)cc2O[C@@H]1CN(C)Cc1cncnc1 | -1.5 | 90.4 | -13.6 | x | x | x | x
CN(C)CC(=O)N1CCCCN2[C@H](C1)[C@@H](c1ccc(/C=C/c3ccccc3)cc1)[C@@H]2CO | -2.3 | -45.7 | 8.1 | x | x | x | x
COC(=O)C[C@H]1C=C[C@@H](NS(=O)(=O)c2ccccc2F)[C@H](CO)O1 | 21.2 | -40.3 | x | x | x | x | x
OC[C@H]1[C@H](c2ccc(-c3ccccc3F)cc2)[C@@H]2CN(Cc3ccncc3)CCCCN12 | -16.9 | 105.7* | -7.9 | 101.2* | 74.2 | 30.0 | 102.7*
Cc1ccc(S(=O)(=O)Nc2ccc3c(c2)C(=O)N([C@H](C)CO)C[C@H](C)[C@H](CN(C)C(=O)Nc2ccccc2)OCCCC[C@H](C)O3)cc1 | -31.4 | 99.9* | x | 108.7* | 42.7 | -11.2 | -5.2
C[C@H](CO)N1C[C@H](C)[C@@H](CN(C)Cc2ccccc2)Oc2cc(/C=C/c3ccccc3)ccc2S1(=O)=O | -56.3 | 70.3 | 0.5 | x | x | x | x
CCC(=O)Nc1ccc2c(c1)C(=O)N(C)C[C@H](OC)[C@H](C)CN(C(=O)CN(C)C)[C@@H](C)CO2 | x | -21.3 | x | x | x | x | x
C[C@@H]1CN([C@@H](C)CO)C(=O)Cc2cc(NS(=O)(=O)c3ccc(Cl)cc3)ccc2O[C@@H]1CN(C)C(=O)Nc1ccc(F)cc1 | 8.6 | 4.4 | -3.4 | x | x | x | x
